Data published in PubChem BioAssay (NCI).
This is part of a sample that, as a whole, favours compounds with a hit. Of some 83,000 tested, about 20% had one in any assay.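 Note: values are percent growth. 100 is the growth of untreated cells, values between 100 and 0 indicate rising inhibition; between -100 and 0 indicates cell death.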 Unmarked numbers belong to inactive results. Activity calls are given as the source filed them. The calls were made as follows: active = growth percent below 10; inactive = the rest.

Assays:
Assay in all cases: NCI-60 one-dose screen, 48 h (100 = growth as untreated, 0 = no growth, -100 = all killed)
Conditions in all cases: 10 µM unless noted
[1] = system: NCI-H23 lung
[2] = system: NCI-H226 lung
[3] = system: NCI-H322M lung
[4] = system: HOP-62 NSCLC
[5] = system: NCI-H460 lung
[6] = system: HOP-92 NSCLC
[7] = system: NCI-H522 lung
[8] = system: A549/ATCC NSCLC
[9] = system: 786-0 renal
[10] = system: COLO 205 colon
[11] = system: DU-145 prostate
[12] = system: MALME-3M melanoma
[13] = system: MDA-MB-231 breast
[14] = system: SF-268 CNS
[15] = system: SF-295 CNS
[16] = system: SF-539 CNS
[17] = system: M14 melanoma
[18] = system: RXF 393 renal
[19] = system: UACC-257 melanoma
[20] = system: K-562 leukemia

SMILES | growth [1] | growth [2] | growth [3] | growth [4] | growth [5] | growth [6] | growth [7] | growth [8] | growth [9] | growth [10] | growth [11] | growth [12] | growth [13] | growth [14] | growth [15] | growth [16] | growth [17] | growth [18] | growth [19] | growth [20]
Cc1cc2c3ccccc3ccc2[n+]2ccccc12 | 46.4% | 43.4% | 47.2% | 9.19% (active) | 63.1% | 71.5% | -10.1% (active) | -16.9% (active) | 24% | 54.1% | 86.9% | -5.59% (active) | 81.6% | -24.6% (active) | 22.6% | 42.5% | 68.2% |  |  | 
CCc1c(Nc2ccccc2C)nc(N)[nH]c1=O | 117% | 103% | 103% | 100% | 108% | 93.7% | 99% | 114% | 109% | 109% | 111% | 102% | 114% | 101% | 105% | 103% | 106% | 112% | 115% | 
CCCCn1cnc2c(Sc3c([N+](=O)[O-])ncn3C)nc(N)nc21 | 110% | 96% | 105% | 94.7% | 106% | 76.2% | 97.3% | 88.2% | 104% | 100% | 99.6% | 93.9% | 97.9% | 102% |  | 105% | 102% | 102% | 84.1% | 
CN(C)C(=S)N=Nc1c(O)[nH]c2ccccc12 | 28.2% | 4.04% (active) | 24.6% | 10.9% | -4.55% (active) | -6.97% (active) | 27.4% | -10.6% (active) | 8.93% (active) | 19.7% | 31.6% | 30.8% | 49.1% | 14.6% | 17.5% | 9.37% (active) | -6.4% (active) |  |  | 
OCCN1CCN(c2nc(Nc3ccc(-c4nc5ccccc5[nH]4)cc3)c3cn[nH]c3n2)CC1 | -75.6% (active) | 106% | -89.8% (active) | -93.2% (active) | -85.4% (active) | -83.4% (active) |  | -91.9% (active) | -88.5% (active) | -81.4% (active) | -87.1% (active) | -74.2% (active) | -77% (active) | -80.9% (active) | -96% (active) | -85.4% (active) | -78.3% (active) | -93.6% (active) | -89% (active) | 
COc1cccc(-c2nc3sccn3c2-c2ccnc(NCCNS(=O)(=O)c3ccc(F)cc3)c2)c1 | 27.2% | 24% | 58.6% | 43.7% | 21.4% | 41% |  | 22.7% | 41.6% | 23.4% | 26.3% | 42.7% | 55.6% | 34.7% | 14.5% | 55.5% | 23.9% | 42.2% | 40% | 13.4%
Cc1nc(/N=C(\N)NC(=O)Nc2cccc([N+](=O)[O-])c2)sc1C | 81.8% | 90.5% | 93.7% | 83.3% | 90.5% | 84.1% |  | 89.1% | 90.5% | 90.6% | 89.8% | 78.2% | 98.8% | 92.9% | 83.3% | 78.4% | 57.1% | 91.4% | 88.5% | 14.3%
CCOc1ccc(-n2nc(C(=O)Nc3cc(OC)c(OC)c(OC)c3)nc2-c2cc(OC)c(OC)c(OC)c2)cc1 | 85% | 78.1% | 89.2% | 95.7% | 92.1% | 69.9% |  | 86.9% | 77.1% | 80.3% | 99.1% | 85.2% | 50.5% | 92.1% | 95.9% | 87.8% | 91.5% | 83.8% | 93.1% | 
Cc1cc(N2CCN(c3ccnc4cc(Cl)ccc34)CC2)nc(N2CCOCC2)n1 | 84.4% | 88.6% | 95.3% | 91.9% | 96.7% | 66.2% |  | 89.4% | 97.8% | 73% | 88.1% |  | 64.1% | 87.4% | 81.1% | 96.6% | 87.2% | 80.6% | 88.6% | 55.9%
COc1cc(C=Nc2oc(-c3ccccc3)c(-c3ccccc3)c2C#N)cc(CN2CCCCC2)c1O | 88.6% | 90.5% | 99.6% | 97.8% | 101% | 103% |  | 105% | 102% | 122% | 107% | 110% | 106% | 94.9% | 102% | 101% | 109% | 104% | 116% | 102%
CC[C@@H]1O[C@H](O[C@@H](c2cnc[nH]2)[C@H](NC(=O)c2nc([C@H](CC(N)=O)NC[C@@H](N)C(N)=O)nc(N)c2C)C(=O)N[C@H](C)[C@H](O)[C@H](C)C(=O)N[C@@H](C(=O)NCCc2nc(-c3nc(C(=O)NCCCCN=C(N)N)cs3)cs2)[C@@H](C)O)[C@H](O[C@@H]2O[C@H](CO)[C@H](O)[C@H](OC(N)=O)[C@@H]2O)[C@H](C)[C@@H]1C | 20.9% | 13% | 105% | 15.6% | 12.5% | 11.4% |  | 36.6% | 25.4% | 64.2% | 49.4% | 45% | 88.7% | 23.1% |  |  | 39.2% |  | 70.9% | 82%
